Records with an inconclusive call do not appear. Activity calls are given as the source filed them. Unless noted, the rule behind the calls is not given here.
What was measured:
[1] = qHTS Assay for Identifying Gametocytocidal Compounds (AID 743244; active = well fitted curve in the direction sought with a large enough effect; an effect the other way counts as inactive or inconclusive; note: potency is the fitted concentration of half-maximal effect;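 for max response: % is set by controls: 0 for no effect and ±100 for the full control effect; actives lower the fluorescent signal which means gametocytes are killed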); settings: P. falciparum 3D7 stage III-V gametocytes, alamarBlue, 72 h; max response: stronger effect = lower value
How it was run: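 Fluorescence at Ex 525/Em 598 nm, recorded 24 h after alamarBlue addition, reports residual metabolic activity of 3D7 gametocytes (stages III–V) following 72 h compound exposure at 37 °C, 5% CO2.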

[2] = qHTS profiling for inhibitors of Plasmodium falciparum (DD2) proliferation (AID 743323); settings: lower = more inhibition; at 28.7 µM (top of the series)
How it was run: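 P. falciparum Dd2-infected erythrocytes (0.3% parasitemia, 2.5% hematocrit) exposed 72 h at 37 C, 5% CO2. Lysis with SYBR Green, overnight at room temperature, fluorescence 485/535 nm; normalized to 0.29 uM artemisinin and DMSO.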

[3] = qHTS profiling of the MIPE4 collection as inhibitors of Plasmodium falciparum (3D7) proliferation (AID 743344);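 note: scaled between DMSO vehicle wells and 0.29 µM artemisinin as full inhibition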; settings: P. falciparum 3D7 in erythrocytes, SYBR Green DNA fluorescence, 72 h; at 28.5 µM (top of the series) unless noted
How it was run: (§1)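 Erythrocytes infected with P. falciparum (0.3% parasitemia, 2.5% hematocrit) incubated with compounds 72 h at 37 C, 5% CO2. Lysis with saponin/Triton buffer containing SYBR Green I, overnight at room temperature in the dark; DNA fluorescence (485/535 nm) normalised to 0.29 uM artemisinin and DMSO.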

[4] = qHTS profiling of the MIPE4 collection as inhibitors of Plasmodium falciparum (DD2) proliferation (AID 743345); settings: P. falciparum Dd2 in erythrocytes, SYBR Green DNA, 72 h; at 28.5 µM (top of the series) unless noted
How it was run: as §1

[5] = qHTS profiling of the MIPE4 collection as inhibitors of Plasmodium falciparum (DD2) proliferation (Rep 2) (AID 743346); settings: P. falciparum Dd2 in erythrocytes, SYBR Green DNA, 72 h; at 28.5 µM (top of the series) unless noted
How it was run: as §1

[6] = qHTS profiling of the MIPE4 collection as inhibitors of Plasmodium falciparum (HB3) proliferation (AID 743347);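 note: plate controls were DMSO vehicle wells for no effect and artemisinin wells for full effect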; settings: P. falciparum HB3 in erythrocytes, SYBR Green DNA, 72 h; at 28.5 µM (top of the series) unless noted
How it was run: as §1

[7] = High-throughput drug toxicity screening in the BPDCN cell line Gen2.2 (AID 1224824); settings: Gen2.2 BPDCN cells; at 45.8 µM (top of the series) unless noted;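 note: cells exposed to compounds for 48 h before reading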
How it was run: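 Gen2.2, 500 cells/well, phenol red-free RPMI/10% FBS/Pen-Strep; 48 h cpd, 37 °C/5% CO2; CTG lum, 15 min RT. Norm: DMSO = 100%, bortezomib 9.2 uM final = 0%.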

[8] = High-throughput drug toxicity screening in the BPDCN cell line Cal-1 (AID 1224825); settings: Cal-1 BPDCN cell viability, qHTS; at 45.8 µM (top of the series) unless noted
How it was run: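 Exponentially growing Cal-1 cells, 500 per well in phenol red-free RPMI with 10% FBS, were exposed to compounds for 48 h at 37 °C, 5% CO2. Viability was read by CellTiter-Glo luminescence and normalised to DMSO (100%) and 9.2 uM bortezomib (0%).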

[9] = qHTS assay for measurement of the activity of small molecule inhibitors on Zika virus induced Caspase-3 activity in human iPSC derived neural progenitor cells (hNPCs) (AID 1224857; active = well fitted curve in the direction sought with a large enough effect; an effect the other way counts as inactive or inconclusive; note: nearly all actives have a fitted effect of over 65% in size; note: potency is the fitted concentration of half-maximal effect; for activity change, negative = inhibition: % of control where 0% means no effect)
How it was run: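 Zika virus (2 FFU/cell) infection of human iPSC-derived NPCs, 6 h, following 1 h compound preincubation. Read-out: Caspase-Glo 3/7 luminescence.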

[10] = qHTS profiling for inhibitors of Plasmodium falciparum (HB3) proliferation (AID 743324; active = well fitted curve in the direction sought with a large enough effect; an effect the other way counts as inactive or inconclusive;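 note: 100% = DMSO vehicle wells and 0% = artemisinin-treated control wells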); settings: Plasmodium falciparum HB3 blood-stage proliferation; at 28.7 µM (top of the series)
How it was run: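 P. falciparum HB3 grown in erythrocytes (0.3% parasitemia, 2.5% hematocrit final) with compound for 72 h at 37 C, 5% CO2. Parasite DNA detected by SYBR Green after saponin/triton lysis overnight; normalized to 0.29 uM artemisinin and DMSO.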

[11] = qHTS profiling for inhibitors of Plasmodium falciparum (3D7) proliferation (AID 743322);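 note: infected erythrocytes exposed to compound for 72 h before lysis; 100% = DMSO vehicle wells and 0% = 0.29 µM artemisinin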; settings: P. falciparum 3D7 proliferation; at 28.7 µM (top of the series)
How it was run: as §1

Row | Structure (SMILES) | max response [1] | activity, percent of control [2] | parasite growth, % of DMSO control [3] | parasite growth remaining, % of DMSO control (lower = more inhibition) [4] | parasite growth, % of control (lower = inhibition) [5] | growth, % of control [6] | cell viability, % of control (lower = more cytotoxic) [7] | viability (% of control) [8] | Potency [9] | Potency [1] | remaining proliferation (% of control), lower = more inhibition [10] | remaining parasite growth % (stronger effect = lower value) [11] | activity change, negative = inhibition [9]
1 | C1Cc2[nH]nc(-c3nn[nH]n3)c2C1 | 38.3% (inactive) | 98.8% | 96.6% | 93.2% | 178% | 108% | 194% | 98.5% | inactive | – | – | – | –
2 | CC(C)(C)c1cnc(CSc2cnc(NC(=O)C3CCNCC3)s2)o1 | – | 6.95% | 11.9% | 13% | 24.1% | 12.8% | 1.75% | 1.24% | inactive | 4.18 µM (active) | 7.19% | – | –
3 | C1=CCOCc2cc(ccc2OCCN2CCCC2)Nc2nccc(n2)-c2cccc(c2)OCC1 | 17.1% (inactive) | – | 5.07% | 5.48% | 15.5% | 5.8% | 8.21% | 5.28% | inactive | – | – | – | –
4 | c1nc2nc(Nc3ccc(N4CCOCC4)cc3)nc(NC3CCCCC3)c2[nH]1 | – | 13.5% | 12.6% | 31.3% | 10.2% | 4.57% | 9.78% | 8.54% | inactive | – | -0.173% | 4.62% | –
5 | CC(C)[C@H](C(=O)Nc1ccc(C(=O)NO)cc1)c1ccccc1 | – | 0.199% | 5.04% | 6.95% | 12.7% | 9.39% | 13.6% | 6.36% | inactive | – | 0.544% | -0.0537% | –
6 | Cc1ccc(-c2ncn(-c3ccc(Nc4nccc(-c5cccc(N6CCOCC6)c5)n4)cc3)n2)cn1 | – | 4.15% | 5.55% | 6.69% | 11.5% | 8.45% | 5.12% | 3.62% | inactive | 11.8 µM (active) | 5.18% | – | –
7 | COc1ccc(CC2c3cc(OC)c(OC)cc3CC[N+]2(C)CCC(=O)OCCCCCOC(=O)CC[N+]2(C)CCc3cc(OC)c(OC)cc3C2Cc2ccc(OC)c(OC)c2)cc1OC (centres undefined) | 8.81% (inactive) | – | 57.8% [at 5.51 µM] | 93.6% [at 5.51 µM] | 58.2% [at 5.51 µM] | 85.6% [at 5.51 µM] | 45.2% [at 5.15 µM] | 99% [at 5.15 µM] | – | – | – | – | 18.4% [at 9.06 µM] (inactive)
8 | CC(C)(C)c1cc(NC(=O)Nc2ccc(-c3cn4c(n3)sc3cc(OCCN5CCOCC5)ccc34)cc2)no1 | – | 0.456% | 4.46% | 7.47% | 15.2% | 2.53% | 252% | 75.9% | inactive | – | -0.226% | -1.57% | –
9 | Clc1ccc2ncc(-c3cccc(NC4CNC4)n3)n2c1 | -0.805% (inactive) | 12% | 10.6% | 24.5% | 24.4% | 3.87% | 15.7% | 4.56% | inactive | – | 6.95% | – | –
10 | Nc1ccccc1NC(=O)c1ccc(CNc2nccc(-c3cccnc3)n2)cc1 | – | 0.67% | 5.35% | – | 7.5% | 2.52% | 12.7% | 5.36% | inactive | 11.8 µM (active) | – | – | –
11 | CC1(C)OC2=C(C(=O)c3ccccc3C2=O)[C@H](NCc2ccccc2)[C@H]1O | – | 0.336% | 6.23% | 7.16% | 6.48% | 3.94% | 12% | 8.3% | 18.7 µM (active) | 0.743 µM (active) | -1.28% | – | –
12 | Nc1nc(Nc2ccc(S(N)(=O)=O)cc2)nn1C(=O)c1c(F)cccc1F | – | 9.84% | 16.5% | – | 14.1% | 9.06% | 13.3% | 6.01% | inactive | 11.8 µM (active) | 10.9% | – | –
13 | Cc1ccc(C(=O)Nc2cccc(C(F)(F)F)c2)cc1-c1ccc2nc(NCCN3CCOCC3)ncc2c1 | – | 0.812% | 6.03% | 7.55% | 22.9% | 8.15% | 11.1% | 5.9% | inactive | – | -1.12% | -2.64% | –
14 | CC(=O)SC[C@@H](C)C(=O)N1CCC[C@H]1C(=O)N[C@@H](Cc1ccccc1)C(=O)O | 7.13% (inactive) | 103% | 100% | – | 69.5% | 111% | 132% | 123% | inactive | – | – | – | –
15 | NC(=O)c1c(OCc2c(F)cc(Br)cc2F)nsc1NC(=O)NCCCCN1CCCC1 | – | 17.3% | 47.5% | 74.6% | 42.1% | 5.84% | 24.4% | 4.13% | inactive | – | 2.02% | -0.239% | –
16 | CN1c2cc(O)c(N=NC(N)=O)cc2CC1S(=O)(=O)O (centres undefined) | 13% (inactive) | – | – | – | 19.7% | – | 170% | 126% | inactive | – | – | – | –
17 | O=C(C=Cc1c(C(=O)O)[nH]c2cc(Cl)cc(Cl)c12)Nc1ccccc1 | 20.3% (inactive) | 103% | 157% | 107% | 159% | 188% | 115% | 98.9% | inactive | – | 99.1% | – | –
18 | COc1ccc(OC)c(-c2nnc3ccc(-c4ccc(OC)c(O[C@@H]5CCOC5)c4)nn23)c1 | -15.7% (inactive) | 0.138% | 5.33% | 6.53% | 16% | 8.79% | 6.73% | 3.56% | inactive | – | 0.357% | – | –
19 | CC[C@@H]1C(=O)N(C)c2cnc(Nc3ccc(C(=O)NC4CCC(N5CCN(CC6CC6)CC5)CC4)cc3OC)nc2N1C(C)C (some centres undefined) | – | 1.64% | 4.79% | 5.71% | 17.4% | 6.88% | 2.88% | 3.23% | inactive | 7.43 µM (active) | – | – | –
20 | Nc1ccc(C(=O)c2cc3c(ccc4ccccc43)[nH]2)cc1 | – | 98.8% | 292% | 83.6% | 118% | 409% | 66.8% | 8.09% | inactive | – | 99.1% | 114% | –
